# Measurements from the supplement of paper PMC10849652.
# About 8,800 targets were measured; listed, in parts, are those with a hit and a random draw of the rest. About 0.5% of all pairs of compound and target were hits. A number with no mark means an inactive call.
# Key:
# Assay in all cases: log2 fold change, soluble protein after heating vs DMSO (PISA); higher = thermal stabilisation; K562 lysate, 10 uM; active = over 0.2 and 3.5 SD of the protein, either way, in both replicates (recomputed)
# lapatinib = compound: CS(=O)(=O)CCNCc1ccc(-c2ccc3ncnc(Nc4ccc(OCc5cccc(F)c5)c(Cl)c4)c3c2)o1 [lapatinib]
# In short: (§1)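 K562 pellets were dounce-homogenised in PBS pH 7.4 with 1 mM MgCl2, and the crude extract at 1 mg/mL protein was treated with 10 μM compound for 30 min. Aliquots were heated for 3 min across 48°C-58°C, pooled, and brought to 0.5% NP-40 at 4°C; soluble protein was the supernatant after 21,000xg for 90 min. Soluble protein was quantified by TMTpro 16plex LC-MS/MS with channel sums equalised, and reported as log2 fold change in thermal stability against DMSO controls, with values from duplicates.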
# pictilisib = compound: CS(=O)(=O)N1CCN(Cc2cc3nc(-c4cccc5[nH]ncc45)nc(N4CCOCC4)c3s2)CC1 [pictilisib]
# In short: as §1
# crizotinib = compound: C[C@@H](Oc1cc(-c2cnn(C3CCNCC3)c2)cnc1N)c1c(Cl)ccc(F)c1Cl [crizotinib]
# In short: as §1
# [1] = compound: C[C@H](C1=CC=C(C=C1)C(=O)NC2=C3C=CNC3=NC=C2)N
# In short: as §1
# duvelisib = compound: C[C@H](Nc1ncnc2nc[nH]c12)c1cc2cccc(Cl)c2c(=O)n1-c1ccccc1 [duvelisib]
# In short: as §1
# gandotinib = compound: Cc1cc(Nc2cc(CN3CCOCC3)c3nc(C)c(Cc4ccc(Cl)cc4F)n3n2)n[nH]1 [gandotinib]
# In short: as §1
# tozasertib = compound: Cc1cc(Nc2cc(N3CCN(C)CC3)nc(Sc3ccc(NC(=O)C4CC4)cc3)n2)n[nH]1 [tozasertib]
# In short: as §1
# doramapimod = compound: Cc1ccc(-n2nc(C(C)(C)C)cc2NC(=O)Nc2ccc(OCCN3CCOCC3)c3ccccc23)cc1 [doramapimod]
# In short: as §1
# bafetinib = compound: Cc1ccc(NC(=O)c2ccc(CN3CC[C@H](N(C)C)C3)c(C(F)(F)F)c2)cc1Nc1nccc(-c2cncnc2)n1 [bafetinib]
# In short: as §1
# [2] = compound: Cc1cccc(CC(=O)N2CCc3c2ccc(-c2cn(C)c4ncnc(N)c24)c3F)n1
# In short: as §1
# nilotinib = compound: Cc1cn(-c2cc(NC(=O)c3ccc(C)c(Nc4nccc(-c5cccnc5)n4)c3)cc(C(F)(F)F)c2)cn1 [nilotinib]
# In short: as §1
# [3] = compound: Cc1nc(Nc2n[nH]c3c2CN(C(=O)N[C@H](CN(C)C)c2ccccc2)C3(C)C)c2sccc2n1
# In short: as §1
# dasatinib = compound: Cc1nc(Nc2ncc(C(=O)Nc3c(C)cccc3Cl)s2)cc(N2CCN(CCO)CC2)n1 [dasatinib]
# In short: as §1
# [4] = compound: Cc1ncc(-c2ccnc(Nc3ccc(S(C)(=O)=O)cc3)n2)n1C(C)C
# In short: as §1
# [5] = compound: Cn1cc(-c2ccc3c(c2)CCN3C(=O)Cc2cccc(C(F)(F)F)c2)c2c(N)ncnc21
# In short: as §1
# quisinostat = compound: Cn1cc(CNCC2CCN(c3ncc(C(=O)NO)cn3)CC2)c2ccccc21 [quisinostat]
# In short: as §1
# tipifarnib = compound: Cn1cncc1[C@@](N)(c1ccc(Cl)cc1)c1ccc2c(c1)c(-c1cccc(Cl)c1)cc(=O)n2C [tipifarnib]
# In short: as §1
# [6] = compound: NC(=O)Nc1cc(-c2cccc(F)c2)sc1C(=O)N[C@H]1CCCNC1
# In short: as §1
# [7] = compound: NC(=O)c1cnc(N[C@@H]2CCCC[C@@H]2N)nc1Nc1cccc(-n2nccn2)c1
# In short: as §1
# [8] = compound: NC1(c2ccc(-c3nc4ccn5c(=O)[nH]nc5c4cc3-c3ccccc3)cc2)CCC1
# In short: as §1
# Sequence of UniProt Q8IVF4 (Q8IVF4 whole entry, looked up): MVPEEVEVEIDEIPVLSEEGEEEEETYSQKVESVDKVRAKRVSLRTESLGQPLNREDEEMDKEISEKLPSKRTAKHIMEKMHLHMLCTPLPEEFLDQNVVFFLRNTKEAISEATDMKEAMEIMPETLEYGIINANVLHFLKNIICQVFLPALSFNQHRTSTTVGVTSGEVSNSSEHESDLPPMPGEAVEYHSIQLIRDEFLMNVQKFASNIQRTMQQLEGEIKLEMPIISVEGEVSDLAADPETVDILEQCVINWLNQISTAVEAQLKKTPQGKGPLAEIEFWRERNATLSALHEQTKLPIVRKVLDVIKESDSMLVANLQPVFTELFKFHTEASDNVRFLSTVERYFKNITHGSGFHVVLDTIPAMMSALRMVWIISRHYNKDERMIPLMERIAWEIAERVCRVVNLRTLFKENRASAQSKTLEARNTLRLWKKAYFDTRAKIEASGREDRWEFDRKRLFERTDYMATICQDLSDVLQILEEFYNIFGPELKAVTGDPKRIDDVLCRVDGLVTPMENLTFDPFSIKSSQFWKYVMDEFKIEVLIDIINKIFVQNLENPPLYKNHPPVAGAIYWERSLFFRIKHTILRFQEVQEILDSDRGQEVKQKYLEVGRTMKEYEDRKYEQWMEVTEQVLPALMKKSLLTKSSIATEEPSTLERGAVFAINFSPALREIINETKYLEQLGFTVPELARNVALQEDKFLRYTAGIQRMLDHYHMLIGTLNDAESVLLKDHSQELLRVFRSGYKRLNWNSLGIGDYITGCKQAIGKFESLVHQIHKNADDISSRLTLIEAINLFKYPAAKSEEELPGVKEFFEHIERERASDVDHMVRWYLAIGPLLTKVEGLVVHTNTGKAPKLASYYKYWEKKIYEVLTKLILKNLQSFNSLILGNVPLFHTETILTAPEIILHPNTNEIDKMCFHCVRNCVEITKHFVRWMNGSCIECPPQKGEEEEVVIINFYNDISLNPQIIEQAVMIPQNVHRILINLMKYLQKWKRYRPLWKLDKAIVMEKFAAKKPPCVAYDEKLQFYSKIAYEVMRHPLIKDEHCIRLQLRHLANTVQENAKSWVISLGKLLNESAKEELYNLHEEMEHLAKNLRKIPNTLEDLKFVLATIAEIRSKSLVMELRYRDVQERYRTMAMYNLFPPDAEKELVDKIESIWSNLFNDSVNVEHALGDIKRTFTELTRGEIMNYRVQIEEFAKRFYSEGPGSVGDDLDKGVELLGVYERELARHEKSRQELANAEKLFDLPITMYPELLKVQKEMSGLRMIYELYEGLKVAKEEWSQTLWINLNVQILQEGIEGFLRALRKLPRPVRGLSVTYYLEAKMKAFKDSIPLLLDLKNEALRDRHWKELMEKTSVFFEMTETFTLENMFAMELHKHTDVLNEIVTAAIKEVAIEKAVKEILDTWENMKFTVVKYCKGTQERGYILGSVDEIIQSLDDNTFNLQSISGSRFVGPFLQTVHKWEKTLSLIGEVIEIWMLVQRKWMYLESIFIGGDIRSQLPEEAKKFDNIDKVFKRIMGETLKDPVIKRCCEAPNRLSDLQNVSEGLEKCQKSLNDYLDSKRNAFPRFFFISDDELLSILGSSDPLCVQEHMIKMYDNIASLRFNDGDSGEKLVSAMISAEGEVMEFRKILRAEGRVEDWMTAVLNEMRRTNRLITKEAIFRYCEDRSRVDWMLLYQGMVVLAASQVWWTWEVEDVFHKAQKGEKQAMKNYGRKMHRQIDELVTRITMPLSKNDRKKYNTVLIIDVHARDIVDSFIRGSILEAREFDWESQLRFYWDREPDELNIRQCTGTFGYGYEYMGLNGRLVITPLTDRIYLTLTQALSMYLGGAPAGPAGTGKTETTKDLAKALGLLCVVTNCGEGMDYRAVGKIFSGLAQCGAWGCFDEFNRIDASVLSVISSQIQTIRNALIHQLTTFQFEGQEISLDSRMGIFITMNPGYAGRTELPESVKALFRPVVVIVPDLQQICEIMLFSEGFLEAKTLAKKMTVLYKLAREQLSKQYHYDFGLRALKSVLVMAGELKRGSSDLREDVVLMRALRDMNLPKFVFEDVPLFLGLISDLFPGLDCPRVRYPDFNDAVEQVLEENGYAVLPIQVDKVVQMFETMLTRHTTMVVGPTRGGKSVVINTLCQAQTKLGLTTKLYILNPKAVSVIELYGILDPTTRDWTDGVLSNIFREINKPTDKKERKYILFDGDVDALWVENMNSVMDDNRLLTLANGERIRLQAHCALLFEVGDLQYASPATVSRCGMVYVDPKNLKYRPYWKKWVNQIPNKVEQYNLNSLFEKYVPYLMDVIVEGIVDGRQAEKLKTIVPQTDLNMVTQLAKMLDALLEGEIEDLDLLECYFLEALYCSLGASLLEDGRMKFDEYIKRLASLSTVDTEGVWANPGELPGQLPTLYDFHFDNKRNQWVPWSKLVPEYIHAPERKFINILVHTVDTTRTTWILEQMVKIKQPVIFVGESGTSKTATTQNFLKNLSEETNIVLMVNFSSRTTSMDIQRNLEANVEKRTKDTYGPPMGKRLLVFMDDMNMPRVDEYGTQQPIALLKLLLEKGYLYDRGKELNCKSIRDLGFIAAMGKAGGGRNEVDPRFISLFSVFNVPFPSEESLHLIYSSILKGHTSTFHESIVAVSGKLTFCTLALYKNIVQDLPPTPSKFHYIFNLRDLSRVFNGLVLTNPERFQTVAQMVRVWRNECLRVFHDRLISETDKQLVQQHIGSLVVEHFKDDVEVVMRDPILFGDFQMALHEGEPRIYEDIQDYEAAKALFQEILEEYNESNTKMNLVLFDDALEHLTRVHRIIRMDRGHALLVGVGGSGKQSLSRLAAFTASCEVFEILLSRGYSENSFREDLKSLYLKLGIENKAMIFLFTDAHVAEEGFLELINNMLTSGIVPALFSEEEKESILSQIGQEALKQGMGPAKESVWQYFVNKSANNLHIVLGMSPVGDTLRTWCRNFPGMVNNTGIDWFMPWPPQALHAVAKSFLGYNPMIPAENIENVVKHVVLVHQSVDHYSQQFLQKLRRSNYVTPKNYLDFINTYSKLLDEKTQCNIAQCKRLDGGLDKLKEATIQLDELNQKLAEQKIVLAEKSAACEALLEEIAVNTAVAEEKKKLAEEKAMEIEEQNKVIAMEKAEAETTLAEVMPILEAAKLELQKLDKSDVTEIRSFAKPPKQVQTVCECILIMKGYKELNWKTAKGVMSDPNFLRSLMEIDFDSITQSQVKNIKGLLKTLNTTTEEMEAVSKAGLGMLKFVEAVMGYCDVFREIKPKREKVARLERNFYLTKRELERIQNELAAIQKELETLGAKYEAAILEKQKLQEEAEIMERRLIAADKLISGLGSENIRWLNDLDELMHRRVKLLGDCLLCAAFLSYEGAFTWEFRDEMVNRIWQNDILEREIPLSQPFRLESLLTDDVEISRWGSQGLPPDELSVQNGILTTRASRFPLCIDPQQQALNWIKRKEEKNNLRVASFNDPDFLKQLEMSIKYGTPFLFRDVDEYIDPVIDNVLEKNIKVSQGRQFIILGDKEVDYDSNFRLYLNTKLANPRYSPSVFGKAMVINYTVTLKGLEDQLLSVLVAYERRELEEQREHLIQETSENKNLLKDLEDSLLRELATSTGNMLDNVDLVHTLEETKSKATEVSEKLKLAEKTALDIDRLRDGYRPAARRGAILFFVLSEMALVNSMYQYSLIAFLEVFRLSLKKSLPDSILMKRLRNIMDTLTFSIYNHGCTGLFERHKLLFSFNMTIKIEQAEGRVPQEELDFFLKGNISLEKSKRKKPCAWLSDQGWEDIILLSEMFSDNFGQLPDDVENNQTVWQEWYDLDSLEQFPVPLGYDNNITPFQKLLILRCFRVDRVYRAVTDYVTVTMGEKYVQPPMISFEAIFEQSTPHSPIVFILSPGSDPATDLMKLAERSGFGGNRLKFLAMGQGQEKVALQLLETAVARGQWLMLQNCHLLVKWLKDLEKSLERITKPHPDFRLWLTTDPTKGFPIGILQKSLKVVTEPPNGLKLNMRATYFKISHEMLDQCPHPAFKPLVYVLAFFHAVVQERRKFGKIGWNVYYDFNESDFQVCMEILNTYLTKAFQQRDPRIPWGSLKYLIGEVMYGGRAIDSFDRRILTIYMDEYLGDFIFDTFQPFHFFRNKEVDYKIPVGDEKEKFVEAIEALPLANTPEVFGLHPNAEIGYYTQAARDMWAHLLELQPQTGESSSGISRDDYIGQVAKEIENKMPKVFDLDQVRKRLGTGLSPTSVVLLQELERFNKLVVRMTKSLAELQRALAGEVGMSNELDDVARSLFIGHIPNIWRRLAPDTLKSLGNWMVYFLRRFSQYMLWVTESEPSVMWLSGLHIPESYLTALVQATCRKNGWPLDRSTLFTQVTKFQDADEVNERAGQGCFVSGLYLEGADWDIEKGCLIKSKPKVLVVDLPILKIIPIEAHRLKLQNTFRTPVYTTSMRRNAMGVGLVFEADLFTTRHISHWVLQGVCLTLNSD
# Sequence of UniProt O00148 (O00148 whole entry, looked up): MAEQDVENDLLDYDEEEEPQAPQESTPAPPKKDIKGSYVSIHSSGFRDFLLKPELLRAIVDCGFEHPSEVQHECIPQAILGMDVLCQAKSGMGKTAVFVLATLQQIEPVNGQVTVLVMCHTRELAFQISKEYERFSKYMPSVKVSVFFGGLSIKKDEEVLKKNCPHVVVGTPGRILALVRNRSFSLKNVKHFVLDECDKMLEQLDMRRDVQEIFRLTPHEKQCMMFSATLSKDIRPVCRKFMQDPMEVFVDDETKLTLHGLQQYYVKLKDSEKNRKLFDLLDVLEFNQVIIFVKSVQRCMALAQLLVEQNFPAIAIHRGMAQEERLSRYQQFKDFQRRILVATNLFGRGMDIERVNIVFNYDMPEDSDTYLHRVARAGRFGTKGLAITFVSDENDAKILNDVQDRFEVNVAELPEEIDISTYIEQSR
# Sequence of UniProt Q9BQ75 (Q9BQ75 whole entry, looked up): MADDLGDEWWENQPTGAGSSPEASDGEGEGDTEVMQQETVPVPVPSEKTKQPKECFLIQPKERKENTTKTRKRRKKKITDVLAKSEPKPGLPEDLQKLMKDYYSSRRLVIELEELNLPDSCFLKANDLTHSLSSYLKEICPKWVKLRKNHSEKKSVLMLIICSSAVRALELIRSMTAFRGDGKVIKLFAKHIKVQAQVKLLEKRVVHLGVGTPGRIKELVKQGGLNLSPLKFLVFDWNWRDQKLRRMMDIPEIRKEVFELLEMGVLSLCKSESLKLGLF
Target,log2 fold change (lapatinib),log2 fold change (pictilisib),log2 fold change (crizotinib),log2 fold change [1],log2 fold change (duvelisib),log2 fold change (gandotinib),log2 fold change (tozasertib),log2 fold change (doramapimod),log2 fold change (bafetinib),log2 fold change [2],log2 fold change (nilotinib),log2 fold change [3],log2 fold change (dasatinib),log2 fold change [4],log2 fold change [5],log2 fold change (quisinostat),log2 fold change (tipifarnib),log2 fold change [6],log2 fold change [7],log2 fold change [8]
COPZ1 isoform 4 (UniProt P61923),0.161,0.062,0.09,0.083,-0.022,-0.066,0.028,-0.044,-0.048,-0.088,0.012,0,0.015,0.088,0.023,0.289,0.002,-0.029,-0.103,0.037
CNP (UniProt P09543),0.014,0.015,-0.023,0.002,-0.002,-0.047,0.012,0.039,-0.026,0.022,0.033,0.023,-0.047,-0.007,0.003,-0.028,-0.055,-0.009,-0.007,-0.009
DNAH10 (UniProt Q8IVF4),-0.075,0.066,-0.136,-0.553 (active),0.044,0.172,-0.024,0.076,-0.08,0.196,0.017,0.014,-0.026,-0.024,-0.026,-0.251,0.025,0.012,-0.017,-0.072
CMIP (UniProt Q8IY22),0.002,-0.013,-0.001,0.046,-0.035,-0.062,0.017,-0.094,-0.064,0.002,-0.034,0.023,-0.063,0.016,0.008,-0.052,-0.045,0.075,-0.008,-0.036
DMXL1 (UniProt Q9Y485),-0.003,-0.014,-0.021,0.001,0.007,-0.028,0.002,0.039,-0.01,0.026,0.03,0.006,-0.017,-0.005,0.025,-0.009,-0.015,0.01,0.014,0.034
DCTN1 (UniProt Q14203),-0.005,-0.021,-0.005,0.027,0.001,-0.029,-0.002,-0.013,-0.023,-0.005,0.008,-0.005,-0.025,0.012,0.017,0.001,-0.001,0.011,0.009,-0.007
DFFB (UniProt O76075),0.003,-0.016,0.023,0.003,-0.008,0.015,0.049,-0.07,-0.028,-0.021,0.192,-0.062,0.008,0.155,0.012,0.038,-0.013,-0.049,0.026,-0.047
CRABP2 (UniProt P29373),-0.008,-0.026,-0.025,0.041,-0.056,0.091,0.241,0.078,0.014,-0.138,-0.063,-0.125,0.076,-0.066,0.006,-0.004,0.061,-0.049,-0.036,-0.02
CORO1A (UniProt P31146),-0.018,-0.058,-0.008,-0.069,0.038,0.037,0.089,0.009,-0.028,-0.001,0.003,-0.012,-0.146,0.022,0.034,-0.028,0.032,-0.015,-0.017,-0.026
CSNK2A2 (UniProt P19784),-0.116,0.057,-0.071,0.099,-0.02,-0.1,-0.035,-0.015,0.009,-0.041,-0.031,0.195,-0.039,0.254,-0.004,0.001,-0.014,0.094,0.018,-0.003
CMSS1 (UniProt Q9BQ75),0.012,0.016,-0.021,0.176,-0.001,-0.086,0.009,0.015,-0.026,-0.015,-0.025,0.014,-0.019,0,0.014,0.023,0.06,0.013,0.004,0.031
DDX20 (UniProt Q9UHI6),-0.041,0.024,-0.088,0.029,0.008,-0.137,-0.065,0.015,-0.016,0.054,-0.009,0.008,-0.054,0.003,0.058,-0.058,-0.01,0.095,0.03,-0.024
DOCK7 (UniProt Q96N67),-0.003,-0.016,-0.022,-0.107,-0.004,-0.103,0.047,0.012,-0.032,0.102,0.005,-0.002,0.01,-0.03,0.029,-0.039,-0.01,0.048,0.036,-0.062
DDX39A (UniProt O00148),-0.004,0.021,0.006,-0.022,0.004,-0.104,-0.008,-0.046,-0.004,0.093,-0.002,0.02,0.001,0.007,0.06,-0.018,-0.053,0.075,0.036,-0.013
CTNNBL1 (UniProt Q8WYA6),0,-0.011,-0.032,0.015,0,-0.058,0.033,0.058,-0.103,0.043,-0.034,0.02,0.025,-0.013,-0.065,-0.008,-0.019,0.02,0.011,-0.138
CUX1 isoform 3 (UniProt P39880),-0.01,-0.045,0.004,0.076,0.007,-0.116,0.032,-0.025,-0.012,0.007,-0.029,0.026,-0.04,0.012,0.006,-0.02,-0.057,0.006,0.03,-0.015
